HT1080 IDH1KD tx: qHTS for induction of synthetic lethality in tumor cells producing 2HG: qHTS for the HT-1080-IDH1KD cell line; HT-1080 IDH1 knockdown viability, ATP luminescence, 48 h; Potency, µM (titrated, usually from 46.1 µM), for inactives: at the highest dose activity, negative = toxicity, most hits filed as cytotoxic; 2% of 360,000 active;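 further: potency means the concentration at half of the fitted maximal effect; 0% = DMSO wells and -100% = cell-free medium wells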
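After a 2 h attachment period, IDH1KD HT-1080 cells took pin-transferred compound for 48 h at 37 °C; ATP-based luminescence after 10 min room-temperature reagent incubation reported viability.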
DT40 TDP1 CPT: qHTS for Inhibitors of human tyrosyl-DNA phosphodiesterase 1 (TDP1): qHTS in cells in presence of CPT | chicken DT40 Tdp1-/-;hTDP1 cells + 20 nM CPT, ATP luminescence, 48 h | Potency, µM (titrated, usually from 46.2 µM), inactives show at the highest dose activity change, negative = growth inhibition, most hits filed as inhibitors | 12% of 420,000 active; further: potency means the concentration at half of the fitted maximal effect; nearly all actives have a fitted effect of over 55% in size
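Cell growth measured by CellTiter-Glo luminescence after a minimum 48 h, 37 C compound exposure with 20 nM CPT in Tdp1-knockout DT40 cells stably expressing hTDP1, seeded 400/well; qHTS titration format.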
IL-1B inflam inh: qHTS for Inhibitors of Inflammasome Signaling: IL-1-beta AlphaLISA Primary Screen. THP-1 LPS/ATP IL-1B secretion, AlphaLISA, 16 h; stronger effect = lower value. activity change, % at 57.5 µM. 4.7% of 360,000 active; in the data active means activity change below about -50%; inconclusive means mostly about -30% to -49%
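THP-1 cells pretreated 1 hr with compounds (up to 57.5 uM final), then stimulated with LPS (250 ng/mL final) plus ATP (1.25 mM final); secreted IL-1B measured by AlphaLISA after 16 hr, decreased signal indicating inhibition.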
HT1080NT lethal: qHTS for induction of synthetic lethality in tumor cells producing 2HG: qHTS for the HT-1080-NT fibrosarcoma cell line; HT-1080-NT fibrosarcoma viability, CellTiter-Glo ATP luminescence, 48 h; Potency, µM (doses to about 46.1 µM), for the others: at the top dose activity, negative = less viability, hits mostly cytotoxic; 1.6% of 360,000 active; AID 686970, 2013;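 further: NT is the 2HG producing partner of a matched IDH1 knockdown line; potency means the concentration at half of the fitted maximal effect; 0% = DMSO-treated cells and -100% = media-only wells without cells; nearly all actives have a fitted effect of over 55% in size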
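750 cells/well, RPMI + 5% FBS; 2 h settle, compound pin-transfer, 48 h at 37 degrees C. CellTiter-Glo 10 min RT, luminescence. Normalized to DMSO and media-only wells.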
TDP1 cell noCPT: qHTS for Inhibitors of human tyrosyl-DNA phosphodiesterase 1 (TDP1): qHTS in cells in absence of CPT | DT40 Tdp1-/- hTDP1 cells, no CPT, ATP luminescence, 48 h | Potency, µM (doses to about 46.2 µM), without a hit: at the highest dose activity change, negative = growth inhibition, usual class: inhibitors | 15% of 420,000 active; further: potency means the concentration at half of the fitted maximal effect; nearly all actives have a fitted effect of over 55% in size
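Growth of hTDP1-complemented DT40 Tdp1-knockout cells is measured by ATP luminescence after at least 48 hr compound exposure at 37 °C, with DMSO substituting for the 20 nM CPT used in the parallel screen.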
* marks the source's active call; other numbers are inactive results; ? = inconclusive; . = no result given; [ ] = remark or other dose. A selection: hits, their analogues and other compounds. The true share with any hit is near 19%. Unless noted, the call rests on the fitted dose curve; in most records, active means well fitted curve in the direction sought with a large enough effect; inconclusive means small, poorly fitted or top-dose-only effect, or another doubt; inactive means no such curve, though single readings can be large; an effect the other way counts as inactive or inconclusive. Unless noted, on the % scale 0 is the no-effect control and ±100 the full control effect.

SMILES | HT1080 IDH1KD tx | DT40 TDP1 CPT | IL-1B inflam inh | HT1080NT lethal | TDP1 cell noCPT
O=C(Nc1ccc2c(c1)OCO2)C1CCCN(S(=O)(=O)c2cccs2)C1 (centres undefined) | -14% | 16µM* | -10 | -6% | ?
O=C(Cn1cnc2c(nnn2Cc2ccccc2F)c1=O)N1CCN(c2ccccc2)CC1 | 2%[9.24 µM] | ? | -14 | -25% | ?
CCc1ccc(-c2cc3c(=O)n(CC(=O)NCCCN4CCN(CC)CC4)nc(C)n3n2)cc1 | ? | 18µM* | ? | ? | ?
CCOC(=O)c1[nH]c2c(c1Cc1ccccc1OC)C(=O)CC(c1ccc(OCC)cc1)C2 (centres undefined) | . | 8.2µM* | . | . | 9.2µM*
COc1ccccc1N(C(=O)c1snc(C(N)=O)c1N)C(C(=O)NC1CCCC1)c1ccco1 (centres undefined) | -6% | ? | -8 | 11%[9.24 µM] | -17%
O=C(Nc1nnc([C@@H]2C[C@H](O)[C@@H](CO)O2)s1)Nc1ccccc1Oc1ccccc1 | -6% | ? | 0 | -7% | ?
COc1ccccc1N(C)S(=O)(=O)c1ccc(C(=O)NCC2CCCCC2)cc1 | 6% | ? | 0 | 6% | 18µM*
Cc1ccccc1N=C1SC(CC(=O)Nc2ccc3ccccc3c2)C(=O)N1Cc1ccccn1 (centres undefined) | -3% | 18µM* | ? | ? | 21µM*
Cc1ccc(Nc2nc(-c3sc(C)nc3C)cs2)cc1 | 1.8µM* | 0.92µM* | 71 | 1.5µM* | 0.58µM*
Cc1ccc(Nc2c(-c3ccc(N4CCOCC4)cc3)nc3ncccn23)cc1 | -1% | ? | -24 | -7% | ?
Cc1ccc(S(=O)(=O)n2ccc3c(OCCOCCSCC(NC(=O)OC(C)(C)C)C(=O)O)cccc32)cc1 (centres undefined) | -19% | -1% | 42 | -27% | ?
Cc1ccc(-n2c(O)c(C=NCc3ccccn3)c3ccccc3c2=O)cc1C | ? | 8.2µM* | -67* | -26% | 26µM*
O=C1CC[C@H](C(=O)O)N1 | . | -3% | . | . | -11%
COc1ccc(NC(=O)C[C@H]2C(=O)N(c3ccc(Br)cc3)C[C@@H]2C)cc1 | -2% | ? | -3 | -20% | ?
O=c1cc(O)c(-c2ccc(Cl)cc2)c(Cl)[nH]1 | -4% | -5% | 15 | -5% | 6%
CC(C)NC(=S)NN=C1c2ccccc2-c2ccccc21 | 6% | 23µM* | 1 | -2% | 7.3µM*
CCNC(=O)[C@H]1O[C@H](n2cnc3c(N)nc(NCCc4ccc(CCC(=O)O)cc4)nc32)[C@@H](O)[C@@H]1O | . | 0% | . | . | ?
Cc1cccc(NS(=O)(=O)c2cccc(C(=O)NCC(c3ccc(F)cc3)N3CCOCC3)c2)c1 (centres undefined) | -7% | ? | -15 | 0% | ?
CCC(C)[C@@H](N)C(=O)N/N=C/c1ccc2ncccc2c1 (some centres undefined) | 9% | 4% | 13 | 5% | 13µM*
N=C(N)S/C=C\C(=O)O | . | 16µM* | . | . | 16µM*
O=[N+]([O-])c1ccc(COP(=O)(O)OCc2ccc([N+](=O)[O-])cc2)cc1 | 0% | -1% | 11 | 0% | -14%
CN(C)S(=O)(=O)c1cc(S(=O)(=O)N(C)C)c(Cl)cc1N | 9% | -16% | 27 | 6% | -30%
O=C(/C=C/c1ccccc1)NC(NC(=S)Nc1ccc(Cl)cc1Cl)C(Cl)(Cl)Cl (centres undefined) | ? | 21µM* | -10 | -24% | 18µM*
COc1ccc(-c2nc(Cn3c(SCc4ccccc4F)nc4ccncc43)c(C)o2)cc1OC | . | 18µM* | . | . | 21µM*
COc1ccc(/C=N/Nc2cc(C)nc(-n3nc(C)cc3C)n2)cc1 | ? | 4.6µM* | -99* | ? | 4.6µM*
SMILES | HT1080 IDH1KD tx | DT40 TDP1 CPT | IL-1B inflam inh | HT1080NT lethal | TDP1 cell noCPT
CC(=O)Nc1cc(C(=O)Nc2ccc3c(c2)N(C)C(=O)c2ccccc2S3)ccc1C | . | 1.6µM* | . | . | 0.92µM*
COc1cc(OC)c(NS(=O)(=O)c2c(C(=O)N3CCCCC3)c(C)n(C)c2C)cc1Cl | -1% | 1% | -13 | 1% | 1%
Cc1cc2cc(CCNC(=O)c3ccc(S(=O)(=O)N4CCCC4)cc3)c(=O)[nH]c2cc1C | -7% | 18µM* | -27 | -16% | 21µM*
COc1ccc([C@H]2CN(c3ccc(OC)cc3)C(=O)[C@@H]2CC(=O)Nc2ccccc2)cc1 | -19% | -17% | ? | -15% | 13µM*
Cc1ccc(C)c(NC(=O)CCCn2nc(C)c3sc4ccccc4c3c2=O)c1 | . | -17% | . | . | -25%
Cc1nn(CC(=O)Nc2ccc3c(c2)CCC3)c(C)c1[N+](=O)[O-] | -5% | -29% | 12 | -4% | -20%
Cc1cccc(C(=O)c2c[nH]cc2-c2ccccc2)c1 | 10% | -25% | -24 | 12% | ?
O=C(NCCNc1ccc(Cl)cc1[N+](=O)[O-])c1ccccc1F | -3% | -18% | -7 | -1% | 21µM*
CC[n+]1c(C)sc2cc(OC)ccc21 | -10% | 2.6µM* | -67* | -6% | 2.9µM*
COc1ccccc1NC(=O)C1=C(C)NC(=O)NC1c1ccccc1[N+](=O)[O-] (centres undefined) | 13% | 1% | 20 | 3% | 4%
CCOC(=O)C1CCN(C(=O)CCc2c(C)nc3cc(-c4ccc(OC)cc4OC)nn3c2C)CC1 | 21% | ? | 4 | 7% | ?
N#Cc1ccc(OCC(O)CN2CCN(c3ncc(C(F)(F)F)cc3Cl)CC2)cc1 (centres undefined) | ? | ? | -65* | ? | 15µM*
COc1ccc(C2(c3ccc(O)cc3O)CC(c3ccccc3Cl)NC(=S)N2)cc1 (centres undefined) | ? | ? | -90* | ? | ?
Clc1ccc(Cn2ncc3c(N4CCCCC4)ncnc32)cc1 | -11% | 16µM* | -8 | -7% | 21µM*
O=C(c1ccc(Cl)c(S(=O)(=O)N2CCOCC2)c1)N1CCOCC1 | -1% | 0% | 21 | -2% | -11%
COc1cccc(C(=O)NC(=S)N2c3ccccc3CC2C)c1OC (centres undefined) | 7% | -1% | 5 | 1% | ?
CCOc1ccccc1C(=O)N[C@H](C(=O)OCc1csc(CC(=O)Nc2ccc(C)cc2)n1)C(C)C | ? | 18µM* | ? | ? | 15µM*
N#CC(c1ccccc1)C(CC(=O)c1ccccc1)c1ccccc1 (centres undefined) | -26% | ? | -6 | -16% | ?
Fc1ccc(-c2cc3nc(-c4ccccc4)cc(N4CCOCC4)n3n2)cc1 | -1% | 13µM* | -3 | 9% | 23µM*
O=C(CSc1nc2ccccc2nc1Cc1ccccc1)N1CCc2ccccc21 | . | -17% | . | . | -13%
S=C(Nc1cccnc1)NC1CC2CCC1C2 (centres undefined) | 11% | -8% | -5 | 20% | 10%
CC1CCCN(CCC(=O)c2ccccc2)C1 (centres undefined) | 13% | 4.6µM* | 6 | -1% | 10µM*
COc1cccc(CNC(=O)c2cc3c(=O)oc4ccc(C)cc4c3s2)c1 | . | ? | . | . | 21µM*
COc1ccc(-n2ncc(C(=O)N3CCN(Cc4ccccc4)CC3)c2C2CCN(C(=O)OC(C)(C)C)CC2)cc1 | . | 13µM* | . | . | 21µM*
CCCCC(CC(O)COCCC)c1n[nH]c(=S)n1-c1ccccc1 (centres undefined) | 7% | -4% | 51 | 7% | 6%
